High-throughput results deposited in PubChem BioAssay by National Center for Advancing Translational Sciences (NCATS).
KB-V1 MDR tox – qHTS assay for MDR1-selective chemotherapeutics: Primary screen using the drug-selected MDR subline cells KB-V1; KB-V1 MDR cells viability, CellTiter-Glo, 72 h; Potency, µM (doses to about 46.1 µM), actives largely listed as cytotoxic; 400,000 tested, 3.4% active; AID 1347076, 2019; note: nearly all actives have a fitted effect of over 60% in size
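Cytotoxicity via CellTiter-Glo luminescence after 72 h compound exposure at 37 degrees C. Cells: drug-selected KB-V1 line, DMEM phenol-red free plus 10% FBS. Compounds tested at multiple concentrations; normalized data fitted to concentration-effect curves.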
MCF10A rereplic – A quantitative high throughput screen for small molecules that induce DNA re-replication in MCF 10a normal breast cells. Potency, µM (series often up to 46.1 µM), actives largely listed as activators. MCF 10A DNA re-replication, Hoechst nuclear intensity, 48 h. 350,000 tested, 2.9% active; note: nearly all actives have a fitted effect of over 50% in size
KB-3-1 cytotox – qHTS assay for MDR1-selective chemotherapeutics: Primary screen using the parental adenocarcinoma cell KB-3-1; Potency, µM (highest dose often 46.1 µM), most hits filed as cytotoxic; 400,000 tested, 1.4% active; KB-3-1 viability, CellTiter-Glo ATP luminescence, 72 h; AID 1347075, 2019; note: nearly all actives have a fitted effect of over 60% in size
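KB-3-1 parental drug-naive adenocarcinoma cells in DMEM/10% FBS, incubated 72 h at 37 C with pin-transferred compounds across a concentration series. Viability by CellTiter-Glo luminescence; concentration-response curves fitted after normalization.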
SW480 rerep – A quantitative high throughput screen for small molecules that induce DNA re-replication in SW480 colon adenocarcinoma cells; Potency, µM (doses to about 46.1 µM), actives largely listed as activators; AID 624297, 2012; SW480 DNA re-replication, Hoechst DNA content imaging, 48 h; 340,000 tested, 1.8% active; note: nearly all actives have a fitted effect of over 55% in size
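Per well, 250 cells were exposed to pinned compound for 48 hr. Nuclear DNA was visualised with Hoechst (40 min, 37 C) and total object intensity recorded by fluorescence scanning.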
ELG1 repair inh – qHTS screen for small molecules that inhibit ELG1-dependent DNA repair in human embryonic kidney (HEK293T) cells expressing luciferase-tagged ELG1; Potency, µM (titrated, usually from 46.1 µM), hits mostly inhibitors; 330,000 tested, 2.3% active; AID 504467, 2011; HEK293T ELG1-luciferase reporter, luminescence, 16 h; DNA damage induced by 5-fluorouridine; note: nearly all actives have a fitted effect of over 55% in size
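Quantitative HTS, concentration-response format. 2,000 cells/well co-treated with 5-fluorouridine and compound, 16 hr in 5% CO2 at 37 °C; ONE-Glo luminescence read after 30 min.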
A number is an active result; - = inactive; ? = inconclusive; . = no result given; [ ] = another dose, or the depositor's remark. Compounds with a hit are over-represented: about 8.1% of the library has one in this group of screens. Calls come from the whole dose curve; as a rule, active = well fitted curve in the direction sought with a large enough effect; inconclusive = small, poorly fitted or top-dose-only effect, or another doubt; inactive = no such curve, though single readings can be large; an effect the other way counts as inactive or inconclusive.

SMILES	KB-V1 MDR tox	MCF10A rereplic	KB-3-1 cytotox	SW480 rerep	ELG1 repair inh
O=C(CNC(=O)c1cccc(Br)c1)N/N=C/c1cccs1	?	-	-	?	-
Cc1cccc(N(Cc2ccccc2)C(=O)c2ccccc2S(C)(=O)=O)c1	-	-	-	-	-
CCn1ccc(C(=O)NC2=NCCS2)n1	-	-	-	23µM	?
COc1ccc2c(n1)Sc1nc3ccccc3nc1N2	-	20.6µM	-	?	?
COc1cccc(OC)c1C(=O)OCCCOC(=O)c1c(OC)cccc1OC	-	-	-	-	21µM
CCC(=O)Nc1cc2c(cc1C(=O)CC)OCCO2	21µM	-	-	-	-
Cc1cc(C)c(Cn2cnc3nc4c(cc3c2=O)CCCC4)c(C)c1	-	.	-	.	.
COC(=O)CNC(=O)CSc1nc2c(sc(=S)n2-c2ccccc2)c(=O)[nH]1	-	-	-	?	-
CN1CCN(C2CN(Cc3cn(Cc4ccc(F)cc4)nn3)S(=O)(=O)C2)CC1 (stereo not given)	-	.	-	.	.
CC(C)(C#N)NC(=O)C1CCCN1S(=O)(=O)c1ccc2ccccc2c1 (stereo not given)	?	?	?	23µM	-
Cc1ccc(-c2csc(NC(=O)Cn3cnc4c3c(=O)n(C)c(=O)n4C)n2)cc1C	-	21µM	-	-	?
CN1CCN(S(=O)(=O)c2cccc(C(=O)N(Cc3nnc(-c4ccc(Cl)cc4)o3)C3CC3)c2)CC1	-	-	-	6.5µM	-
Cc1cc(C)c2c(CCl)cc(=O)oc2c1	?	5.2µM	?	3.7µM	-
COC(=O)c1cc(OC)c(OC)cc1NC(=O)CCc1ccc(C)o1	-	-	-	-	?
Cc1cccc(OCCCCc2c(C)n[nH]c2C)c1	-	?	-	?	-
CCCCCCCCCC(=O)N/N=C/c1ccc(C)s1	-	16µM	-	?	?
COc1ccc(S(=O)(=O)N2CCN(C(=O)CC3CC4CCC3C4)CC2)cc1 (stereo not given)	-	-	-	?	-
COc1cc2c(cc1OC)/C(=C/c1ccc(N(C)C)cc1)C=C2	?	.	-	.	.
CN(C)S(=O)(=O)c1cccc(NC(=O)COc2ccc(C(=O)c3ccccc3)cc2)c1	?	?	-	-	13µM
COc1cc(/C=N/n2cnn(Cc3ccccc3Cl)c2=S)cc(OC)c1OC	-	-	-	-	23µM
Cc1ccc(-c2csc(NC(=O)C3CCN(S(=O)(=O)c4cccs4)CC3)n2)cc1	9.2µM	-	6.51µM	?	-
O=C(Nc1cccnc1)c1ccc([N+](=O)[O-])s1	-	?	?	?	?
Cn1cccc1-c1cc(C(=O)N/N=C/c2ccc([N+](=O)[O-])cc2)[nH]n1	-	-	-	-	?
CCNC(=S)N1N=C2c3ccccc3CCC2C1c1ccc(F)cc1 (stereo not given)	20.6µM	6.51µM	?	-	?
Cc1c(C2=CCN(S(=O)(=O)c3ccc(Br)cc3)CC2)c2ccccc2n1C	-	?	-	?	-
SMILES	KB-V1 MDR tox	MCF10A rereplic	KB-3-1 cytotox	SW480 rerep	ELG1 repair inh
Cc1cc(C)c(C#N)c(OCC2CCCO2)n1 (stereo not given)	-	.	-	.	.
COc1ccccc1Nc1nc2ccc(C)cc2cc1C#N	-	-	-	-	-
CC1CCC(NC(=O)Cn2cnc3sccc3c2=O)CC1 (stereo not given)	-	-	-	-	?
CCOc1ccc(/C=C2\C(=O)c3ccccc3OC2c2ccccc2)cc1 (stereo not given)	16µM	5.2µM	?	?	-
COc1ccccc1N1CCN(C(=O)c2ccc(Nc3nc4ccccc4n4nnnc34)cc2)CC1	-	.	-	.	.
COc1cc(/C=C/C(=O)N2C(=O)c3cccc(N)c3C2=O)cc(OC)c1OC	-	9.2µM	-	?	?
CCC(=O)c1ccc(OCC(O)Cn2c(C)nc3ccccc32)cc1 (stereo not given)	8.2µM	-	-	-	?
c1ccc(-c2nc(-c3ccco3)n3ccccc23)cc1	-	20.6µM	-	?	-
CCOC(=O)c1sc(NC(=O)c2nc(SCC)ncc2Cl)c(C(=O)OCC)c1C	-	.	-	.	.
CNC(=O)COc1ccccc1C(=O)Nc1ccccc1	-	.	?	.	.
Cc1cc(OCC(=O)Nc2sc3c(c2C#N)CC(C)(C)NC3(C)C)c(C(C)C)cc1Cl	-	18.4µM	-	-	-
CSC(=S)N/N=C/c1ccc(N(C)C)cc1	-	-	-	-	?
Cc1nn(Cc2ccc(F)cc2)c2sc(C(=O)Nc3ccc(N4CCOCC4)cc3N3CCOCC3)cc12	?	-	-	-	18µM
Cc1ccccc1C(=O)Nc1ccc(Br)cn1	-	-	-	-	?
O=C(Cc1sc(-c2ccccc2)nc1-c1ccccc1)Nc1ccccc1	-	?	-	-	?
COc1ccc(C(CCc2ccc(C)o2)NC(=O)Nc2ccc(OC)cc2OC)cc1 (stereo not given)	7.31µM	-	-	-	-
CN(Cc1cnc2nc(N)nc(N)c2n1)c1ccc(C(=O)NC(CCC(=O)O)C(=O)O)cc1C(F)(F)F (stereo not given)	?	-	0.013µM	-	.
COc1ccccc1NC(=O)Cc1nnc(SCC(=O)NC2CCCCC2)n1C	-	-	-	-	?
Cc1onc(-c2ccccc2Cl)c1C(=O)Nc1cccc(-c2cn3cccnc3n2)c1	16µM	?	-	-	?
CC(Cn1cnc2ccccc21)C(=O)O (stereo not given)	-	-	-	-	-
CCn1c(=O)cc(SCC(=O)Nc2ccc3c(c2)OCCO3)c2ccccc21	16µM	-	-	-	-
CCOC(=O)C1CCN(Cc2ccc(O)c3ncccc23)CC1	16µM	4.1µM	23µM	0.92µM	?
COc1ccc(NS(=O)(=O)c2ccc(O)c(NC(=O)c3ccc(S(=O)(=O)N4CCCCCC4)cc3)c2)cc1	-	?	-	-	-
CC1CCc2c(sc(NC(=O)Cn3nnc(-c4ccc(C(F)(F)F)cc4)n3)c2C#N)C1 (stereo not given)	?	.	-	.	.
CN(CC(=O)Nc1ccc(Cl)c(C(F)(F)F)c1)C(=O)C1CC(=O)N(C2CCCC2)C1 (stereo not given)	-	-	-	-	?
CCC(C)OC(=O)C[N+](C)(C)CCOC1CC2CCC1(C)C2(C)C (stereo not given)	-	?	21µM	-	?
